Records with an inconclusive call do not appear. Where a call stands in place of a potency, no number is given. Active and inactive are the calls of the source. The call rests on the fitted dose curve.
Test: p53 small molecule agonists, cell-based qHTS assay with rat liver microsomes (AID 1963578)
Conditions: HCT-116 p53RE-bla, beta-lactamase ratio, 16 h; series mostly up to 66 µM
In short: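 Rat liver microsome activation: microsomes 0.5 mg/mL, NADPH 0.5 mg/mL final; p53RE-bla cells, 16 h 37 C; LiveBLAzer readout, 2 h RT dark.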
Potency means the concentration at half of the fitted maximal effect.

O=C1O[C@H](CO)[C@@H](O)[C@H](O)[C@H]1O
Potency: inactive

CN(C)Cc1cc(CN(C)C)c(O)c(CN(C)C)c1
Potency: inactive

C=C(C)OC(C)=O
Potency: inactive

C=CC(=O)OCCOCCOCCOCCOC(=O)C=C
Potency: inactive

NNc1ccc(C(=O)O)cc1
Potency: inactive

CCCCCCCCCC
Potency: inactive

C/C=C1/CC2C=CC1C2 (stereo not given)
Potency: inactive

O=C(OCc1ccccc1)c1ccc(O)cc1
Potency: inactive

CC(=O)O[C@]1(C(C)=O)CC[C@H]2[C@@H]3C[C@H](C)C4=CC(=O)CC[C@]4(C)[C@H]3CC[C@@]21C
Potency: inactive

C[C@]12CC[C@@H]3c4ccc(O)cc4C[C@@H](CCCCCCCCCS(=O)CCCC(F)(F)C(F)(F)F)[C@H]3[C@@H]1CC[C@@H]2O (stereo not given in full)
Potency: inactive

CCCCCCCCCCCCc1ccccc1O
Potency: inactive

NCCN
Potency: inactive

C[C@]12CC[C@@H]3c4ccc(O)cc4CC[C@H]3[C@@H]1CC[C@@H]2O
Potency: inactive

C#C[C@]1(O)CC[C@H]2[C@@H]3CCc4cc(O)ccc4[C@H]3CC[C@@]21C
Potency: inactive

O=C(O)Cc1c[nH]c2ccccc12
Potency: inactive

O=C(O)c1ccccc1Nc1cccc(C(F)(F)F)c1
Potency: inactive

O=C1CCc2ccccc2O1
Potency: inactive

Cc1ccncc1
Potency: inactive

Oc1ccc(O)cc1
Potency: inactive

CCCCC(CC)COC(=O)c1ccc(C(=O)OCC(CC)CCCC)cc1 (stereo not given)
Potency: inactive

CCOCCOCCO
Potency: inactive

Cc1ccc2ncccc2c1
Potency: inactive

CC(=O)[C@@]1(O)CC[C@H]2[C@@H]3C[C@H](C)C4=CC(=O)C=C[C@]4(C)[C@@]3(F)[C@@H](O)C[C@@]21C
Potency: inactive

O=c1cc[nH]c(=O)[nH]1
Potency: inactive

CCOCCO
Potency: inactive

O=C(O)c1ccccc1C(=O)O
Potency: inactive

O=CCc1ccccc1
Potency: inactive

Cc1cc(C)c(O)c(C)c1
Potency: inactive

Cc1ccc(O)c(-n2nc3ccccc3n2)c1
Potency: inactive

CCCCCCCCC/C=C/CC1CC(=O)OC1=O (stereo not given)
Potency: inactive

CCCCC/C=C\C/C=C\CCCCCCCC(=O)OC
Potency: inactive

NC(N)=NC(N)=NCCc1ccccc1
Potency: inactive

OC[C@H]1O[C@H](O[C@]2(CCl)O[C@H](CCl)[C@@H](O)[C@@H]2O)[C@H](O)[C@@H](O)[C@H]1Cl
Potency: inactive

C=CCNCC=C
Potency: inactive

Cc1cc(C(C)(C)C)c(O)c(C(C)(C)C)c1
Potency: inactive

CC1(C)O[C@@H]2C[C@H]3[C@@H]4CCC5=CC(=O)C=C[C@]5(C)[C@@]4(F)[C@@H](O)C[C@]3(C)[C@]2(C(=O)CO)O1
Potency: inactive

CCNc1ccccc1
Potency: inactive

CC(=O)Nc1ccc(CC(=O)O)cc1
Potency: inactive

CC(C)CCCCCCCOC(=O)CCCCC(=O)OCCCCCCCC(C)C
Potency: inactive

c1ccc2ccccc2c1
Potency: inactive

CCCCCCCCCCCCCCCC(=O)O
Potency: inactive

O=C1CCCC1
Potency: inactive

CCCCOCCOC(=O)c1ccccc1C(=O)OCCOCCCC
Potency: inactive

COCCOCCOC
Potency: inactive

CCC1(c2ccccc2)C(=O)NCNC1=O
Potency: inactive

CCn1c2ccccc2c2cc(N)ccc21
Potency: inactive

CCCCC(CC)COC(=O)C(C#N)=C(c1ccccc1)c1ccccc1 (stereo not given)
Potency: inactive

CC(=O)Nc1nnc(S(N)(=O)=O)s1
Potency: inactive

Cc1ccc(Cl)cc1
Potency: inactive

C=CCc1ccc(O)c(OC)c1
Potency: inactive

C=Cc1ccc(C)cc1
Potency: inactive

COC(=O)[C@H]1[C@H]2C[C@@H]3c4[nH]c5cc(OC)ccc5c4CCN3C[C@H]2C[C@@H](OC(=O)c2cc(OC)c(OC)c(OC)c2)[C@@H]1OC
Potency: inactive

CCCCCCOC(C)=O
Potency: inactive

C=CCCCCCCCCCC
Potency: inactive

Nc1cc(Cl)c(-c2cc(Cl)c(N)cc2Cl)cc1Cl
Potency: inactive

CCCCOCCOCCSC#N
Potency: inactive

c1ccncc1
Potency: inactive

C=C(CC(=O)O)C(=O)O
Potency: inactive

CCCCCC(=O)O
Potency: inactive

CN(C)C(=O)Nc1ccc(Cl)c(Cl)c1
Potency: inactive

CC(O)CN(CCN(CC(C)O)CC(C)O)CC(C)O (stereo not given)
Potency: inactive

c1ccc2c(c1)c1cccc3ccc4cccc2c4c31
Potency: 32.2 µM (active)

COC(=O)CC(=O)OC
Potency: inactive

CCCCCCCCCCCC[N+](C)(C)C
Potency: inactive

CC12CCC(CC1)C(C)(C)O2
Potency: inactive

O=c1c(-c2ccc(O)cc2)coc2cc(O)cc(O)c12
Potency: inactive

CN(C)CCC(c1ccccc1)c1ccccn1 (stereo not given)
Potency: inactive

C=C(C)C1CC=C(C)C(OC(C)=O)C1 (stereo not given)
Potency: inactive

O=C(O)CC(O)C(=O)O (stereo not given)
Potency: inactive

C/C=C/C(=O)N(CC)c1ccccc1C
Potency: inactive

Source: PubChem BioAssay (Tox21)
